About 2,100 (0.53%) of roughly 400,000 compounds were called active. Another 14% or so got no clear call; they are omitted. The rule behind the calls is not given here. The sample as a whole holds a higher share of actives than the screen did.
target: Ataxin-2 (Homo sapiens) (UniProt Q99700); experiment: qHTS for Inhibitors of ATXN expression.; assay type: functional
Sequence (Q99700 whole entry): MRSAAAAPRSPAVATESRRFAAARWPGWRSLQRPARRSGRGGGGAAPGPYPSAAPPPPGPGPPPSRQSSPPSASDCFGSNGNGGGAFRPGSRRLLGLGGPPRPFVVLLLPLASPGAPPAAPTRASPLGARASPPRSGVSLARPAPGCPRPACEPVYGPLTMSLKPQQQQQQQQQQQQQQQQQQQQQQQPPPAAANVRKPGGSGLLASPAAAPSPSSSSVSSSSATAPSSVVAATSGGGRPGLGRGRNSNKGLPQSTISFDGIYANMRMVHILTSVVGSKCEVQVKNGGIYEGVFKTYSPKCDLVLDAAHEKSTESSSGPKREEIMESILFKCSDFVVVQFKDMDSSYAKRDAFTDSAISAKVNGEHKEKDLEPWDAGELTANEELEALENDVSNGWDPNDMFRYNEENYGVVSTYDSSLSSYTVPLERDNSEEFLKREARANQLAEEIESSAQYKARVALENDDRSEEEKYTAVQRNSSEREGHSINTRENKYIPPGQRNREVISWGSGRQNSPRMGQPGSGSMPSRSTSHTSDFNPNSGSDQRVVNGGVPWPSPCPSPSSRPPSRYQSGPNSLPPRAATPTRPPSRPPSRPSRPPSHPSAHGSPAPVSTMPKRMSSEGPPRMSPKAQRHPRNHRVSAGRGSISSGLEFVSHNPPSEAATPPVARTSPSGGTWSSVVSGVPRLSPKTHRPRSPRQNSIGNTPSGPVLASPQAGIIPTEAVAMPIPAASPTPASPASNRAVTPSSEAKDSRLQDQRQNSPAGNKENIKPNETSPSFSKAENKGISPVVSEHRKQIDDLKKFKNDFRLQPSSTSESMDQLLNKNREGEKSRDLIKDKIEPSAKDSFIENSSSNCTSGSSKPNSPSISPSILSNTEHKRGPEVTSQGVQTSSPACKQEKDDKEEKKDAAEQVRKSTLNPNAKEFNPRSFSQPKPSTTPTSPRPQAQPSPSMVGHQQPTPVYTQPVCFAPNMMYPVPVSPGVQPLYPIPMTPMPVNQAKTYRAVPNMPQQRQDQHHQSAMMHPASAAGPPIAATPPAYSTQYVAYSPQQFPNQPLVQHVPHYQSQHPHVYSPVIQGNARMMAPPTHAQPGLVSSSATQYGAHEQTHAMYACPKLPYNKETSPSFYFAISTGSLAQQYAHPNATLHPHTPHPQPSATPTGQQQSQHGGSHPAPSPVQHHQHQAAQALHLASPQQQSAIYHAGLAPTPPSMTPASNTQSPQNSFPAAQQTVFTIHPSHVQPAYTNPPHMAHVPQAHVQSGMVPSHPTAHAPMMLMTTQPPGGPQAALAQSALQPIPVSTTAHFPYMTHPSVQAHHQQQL

SMILES	Potency
CC(C)c1ccc(/C=C(\NC(=O)c2ccccc2)C(=O)NCCCn2ccnc2)cc1	inactive
COc1cccc(-c2cnc3c(NC(C)=O)cc(-c4cccc(NS(C)(=O)=O)c4)cn23)c1	28.2 µM (active)
CC(C)CN1C(=O)/C(=C/c2c[nH]nc2-c2ccccc2)SC1=S	39.8 µM (active)
COc1ccc(-c2nc3ccc(C)cn3c2Cc2cccc(F)c2)cc1OC	39.8 µM (active)
O=C(N/N=C/c1cn(CCOc2ccccc2)c2ccccc12)c1ccncc1	inactive
Cc1cccn2c(=O)c(C=C(C#N)C#N)c(N3CCN(c4ccccc4)CC3)nc12	inactive
CN(C)c1ccc(N=Nc2ccccc2C(=O)OCC(=O)NC2CCCC2)cc1	28.2 µM (active)
Cc1cc(C)c2c(N)c(C(=O)C(C)(C)C)sc2n1	inactive
Cc1cc(N2CCN(C)CC2)nc2ccc(NC(=O)Nc3cccc(Cl)c3)cc12	31.6 µM (active)
CC1CCN(c2nc(Cl)nc(Nc3ccc([N+](=O)[O-])cc3)n2)CC1	39.8 µM (active)
Nc1nnnn1/N=C/c1cc(Cl)ccc1O	inactive
CCc1c(C)c2ccc(O)c(CN3CCCC3)c2oc1=O	inactive
CN(C)CCN(C(=O)C1CCCCC1)c1nc2cc3c(cc2s1)OCCO3	inactive
O=C1[C@H]2C(c3ccccc3)=NN(c3ccccc3)[C@H]2C(=O)N1c1ccccc1	inactive
CC(=O)c1sc(N/N=C/c2ccc(C(C)C)cc2)nc1C	inactive
Cc1c(-c2ccccc2)c(=O)oc2c(CN3CCOCC3)c(O)ccc12	inactive
O=CN(c1ccccc1)c1ccc2ccccc2c1	inactive
Cn1ccnc1C(=O)C1CCCN(Cc2c[nH]nc2-c2ccc(-c3ccccc3)cc2)C1 (centres undefined)	inactive
Cc1ccc2nc3c(cc(C(=O)NCc4ccccc4)c(=N)n3CCCn3ccnc3)c(=O)n2c1	inactive
CC(C)(C)NC(=O)CSc1nnc(NC(=O)CCc2ccccc2)s1	inactive
O=C(O)c1ccc2c(c1)ncn2C1CCCC1	inactive
c1ccc(COc2ncnc3c2ncn3CCCNC2CCN(Cc3ccccc3)CC2)cc1	39.8 µM (active)
CC1(Cc2ccccc2OC(F)(F)F)C(=O)Nc2ccc(-c3ccsc3)cc21 (centres undefined)	39.8 µM (active)
CCN(Cc1cc(=O)n2cc(Cl)c(C)c(Cl)c2n1)Cc1nc(O)c2ccccc2n1	inactive
CC(C)N(Cc1ccccc1)C(=O)COC(=O)c1cnc(Cl)c(Cl)c1	39.8 µM (active)
Oc1nccc(SCc2ccc(Cl)cc2Cl)n1	inactive
CC(=O)/C(=N\Nc1ccccc1)Oc1ccc(Br)cc1	inactive

SMILES	Potency
COc1ccc2c(c1)c(=Cc1ccc(N(C)C)cc1)c1cc(-c3ccccc3)[n+](C)n12	17.8 µM (active)
O=C(O)c1ccc(CP(=O)(c2ccccc2)c2ccccc2)cc1	inactive
O=C(O)c1ccccc1-c1ccc(/C=C/c2cc(C(F)(F)F)nc(O)n2)o1	inactive
COc1cc(/C=C2\C(=N)N3N=C(CC(=O)N4CCOCC4)SC3=NC2=O)cc(OC)c1O	inactive
O=Cc1ccc(O)c2ncccc12	inactive
CNC(=O)COC(=O)/C=C/c1nc2ccccc2s1	inactive
CC(=O)Nc1ccc(C2=NN(c3ccccc3)C(c3ccccc3)C2)cc1 (centres undefined)	inactive
CC(=O)c1c(C)oc2ccc(N(C(C)=O)S(=O)(=O)c3ccc(Cl)c([N+](=O)[O-])c3)cc12	31.6 µM (active)
CCOc1ccc(CN(C)C(=O)CCl)cc1	12.6 µM (active)
CCN(CC)c1ccc(/C=N\NC(=O)c2cccc3cc[nH]c23)cc1	inactive
Cc1ccc(NC(=O)C2CCCN2c2nn3c(=O)cc(C)nc3s2)cc1 (centres undefined)	inactive
CCOC(=O)C1(CC2CCCCO2)CCN(S(=O)(=O)c2ccc(OC)cc2)CC1 (centres undefined)	inactive
Cc1cc(O)cc2c1C(=O)/C(=C/c1ccco1)O2	inactive
O=C1c2cccc3c(N4CCCCC4)ccc(c23)C(=O)N1c1cccc(O)c1	inactive
COc1ccc(-c2cc(C(F)(F)F)n3ncc(C(=O)N4CCc5ccccc5C4)c3n2)cc1	inactive
CCOc1ccc(/C=N/NC(=O)Cc2cccs2)cc1	inactive
O=C(NCc1ccccc1Cl)c1ccc2c(=O)n(CC3CCCO3)c(=S)[nH]c2c1 (centres undefined)	inactive
Cc1ccc(-n2c(Cl)c(Cl)nc(Cl)c2=O)cc1	4.74 µM (active)
O=C(NCc1cccnc1)/C(=C/c1ccc(-c2ccc(Cl)cc2)o1)S(=O)(=O)c1ccccc1	35.5 µM (active)
CCOC(=O)C1CCN(C(=O)Cn2c(=O)c3cccn3c3cccnc32)CC1	inactive
CCN1CCN(CC(=O)Nc2nc3ccc(C)cc3s2)CC1	inactive
C/C(=N\NC(=O)c1c[nH]c2ccccc12)c1ccccn1	inactive
CCN(C(=O)COC(=O)C1CCC(C(C)(C)C)CC1)c1c(N)n(Cc2ccccc2)c(=O)[nH]c1=O (centres undefined)	22.4 µM (active)
Nc1nc(N)c2ncc(C(=O)CCc3ccccc3)nc2n1	inactive
CC[n+]1c(/C=C/c2ccc(OC(C)=O)c(OC)c2)ccc2ccccc21	22.4 µM (active)
COCCCn1c(=N)c(C(=O)NCC2CCCO2)cc2c(=O)n3cccc(C)c3nc21 (centres undefined)	inactive
COc1ccc(C(=O)/C=C/c2ccc(O)cc2)c(O)c1C/C=C(\C)CCC=C(C)C	39.8 µM (active)
